{
  "source": "PubChem BioAssay (NCATS)",
  "experiment_in_all_cases": "Cytotoxic Profiling of Annotated Libraries Using Quantitative High-Throughput Screening (AID 1296008); note: nearly all actives have a fitted effect of over 60% in size; note: potency is the fitted concentration of half-maximal effect; for max response: % is set by controls: 0 for no effect and ±100 for the full control effect",
  "conditions_in_all_cases": "Five cell lines viability, CellTiter-Glo ATP luminescence, 48-72 h; max response: stronger effect = lower value",
  "key": {"[1]": {"tested_on": "CRL-7250", "outline": "(§1)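 Cytotoxicity was measured as CellTiter-Glo ATP luminescence, read after 10 min at room temperature. Compound treatment of the cells lasted 48 or 72 hr at 37 degrees Celsius in a qHTS format.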"}, "[2]": {"tested_on": "HaCat", "outline": "as §1"}, "[3]": {"tested_on": "KB-3-1", "outline": "as §1"}, "[4]": {"tested_on": "HEK293", "outline": "as §1"}},
  "note": "Inconclusive results are not listed. Unmarked numbers belong to inactive results. Active and inactive are the calls of the source. Calls come from the whole dose curve; as a rule, active = well fitted inhibition curve with a large enough effect; inconclusive = small, poorly fitted or top-dose-only effect; inactive = flat fitted curve, though single readings scatter.",
  "data": [
    {"compound": "O=C(CN1C(=O)C2(CCCC2)NCC1c1cc(F)cc(F)c1)Nc1ccc2c(c1)CC1(C2)C(=O)Nc2ncccc21", "note": "(configuration not stated)", "values": [
      {"measurement": "outcome", "setting": "[1]", "result": "inactive"},
      {"measurement": "max response", "setting": "[2]", "result": 1.71, "unit": "%"},
      {"measurement": "outcome", "setting": "[3]", "result": "inactive"}
    ]},
    {"compound": "N[C@@]1(C(=O)O)CC[C@H]2[C@H](C(=O)O)[C@H]21", "values": [
      {"measurement": "outcome", "setting": "[1]", "result": "inactive"},
      {"measurement": "max response", "setting": "[4]", "result": 4.28, "unit": "%"},
      {"measurement": "max response", "setting": "[3]", "result": 2.99, "unit": "%"}
    ]},
    {"compound": "O=C1C=CC(O)(/C=C/C(=O)OC[C@H]2O[C@@H](Oc3ccc(O)cc3)[C@H](O)[C@@H](O)[C@@H]2O)C=C1", "values": [
      {"measurement": "max response", "setting": "[1]", "result": 0.651, "unit": "%"},
      {"measurement": "max response", "setting": "[2]", "result": 4.51, "unit": "%"},
      {"measurement": "max response", "setting": "[3]", "result": -7.33, "unit": "%"}
    ]},
    {"compound": "CCCCc1ccc(C(=O)Nc2cc(-c3ccc(Cl)cc3)nn2-c2ccc(Cl)cc2)cc1", "values": [
      {"measurement": "max response", "setting": "[1]", "result": -0.768, "unit": "%"},
      {"measurement": "max response", "setting": "[2]", "result": -3.42, "unit": "%"},
      {"measurement": "max response", "setting": "[3]", "result": -4.76, "unit": "%"}
    ]},
    {"compound": "CC(O)/C=C/C1(O)C(C)C(O[C@@H]2O[C@H](CO)[C@@H](O)[C@H](O)[C@H]2O)C(O)CC1(C)C", "note": "(some centres not stated)", "values": [
      {"measurement": "max response", "setting": "[1]", "result": 0.975, "unit": "%"},
      {"measurement": "outcome", "setting": "[4]", "result": "inactive"},
      {"measurement": "max response", "setting": "[3]", "result": -3.24, "unit": "%"}
    ]},
    {"compound": "CC(C)C(CO)Nc1nc(Nc2ccc(C(=O)O)c(Cl)c2)c2ncn(C(C)C)c2n1", "note": "(configuration not stated)", "values": [
      {"measurement": "outcome", "setting": "[1]", "result": "inactive"},
      {"measurement": "max response", "setting": "[4]", "result": -4.16, "unit": "%"},
      {"measurement": "max response", "setting": "[3]", "result": 1.82, "unit": "%"}
    ]},
    {"compound": "CNC(=O)c1cccc(-c2ccc3c(N4CCOC[C@@H]4C)nc(N4CCOC[C@@H]4C)nc3n2)c1", "values": [
      {"measurement": "Potency", "setting": "[1]", "result": "580 nM (active)"},
      {"measurement": "Potency", "setting": "[4]", "result": "366 nM (active)"},
      {"measurement": "Potency", "setting": "[3]", "result": "326 nM (active)"}
    ]},
    {"compound": "C=C1CCC2C(C)(C(=O)O)CCCC2(C)C1CCC(C)CC(=O)O", "note": "(configuration not stated)", "values": [
      {"measurement": "max response", "setting": "[1]", "result": 1.5, "unit": "%"},
      {"measurement": "max response", "setting": "[2]", "result": 3.35, "unit": "%"},
      {"measurement": "max response", "setting": "[3]", "result": -0.708, "unit": "%"}
    ]},
    {"compound": "CCCCOC(=O)NC(=O)C1c2ccccc2Oc2ccccc21", "values": [
      {"measurement": "max response", "setting": "[1]", "result": -2.73, "unit": "%"},
      {"measurement": "outcome", "setting": "[4]", "result": "inactive"},
      {"measurement": "max response", "setting": "[3]", "result": 2.73, "unit": "%"}
    ]},
    {"compound": "Cc1[nH]c2ccccc2c1CCNC(=O)c1ccccc1F", "values": [
      {"measurement": "max response", "setting": "[1]", "result": -5.45, "unit": "%"},
      {"measurement": "max response", "setting": "[4]", "result": 2.26, "unit": "%"},
      {"measurement": "max response", "setting": "[3]", "result": 3.4, "unit": "%"}
    ]},
    {"compound": "O=C(O)c1ccc(OC2OC(CO)C(O)C(O)C2O)cc1", "note": "(configuration not stated)", "values": [
      {"measurement": "outcome", "setting": "[1]", "result": "inactive"},
      {"measurement": "max response", "setting": "[4]", "result": -2.82, "unit": "%"},
      {"measurement": "max response", "setting": "[3]", "result": 6.64, "unit": "%"}
    ]},
    {"compound": "COc1ccc2nc(S(=O)(=O)Cc3ncc(C)c(OC)c3C)[nH]c2c1", "values": [
      {"measurement": "max response", "setting": "[1]", "result": -21.3, "unit": "%"},
      {"measurement": "max response", "setting": "[2]", "result": -8.8, "unit": "%"},
      {"measurement": "max response", "setting": "[3]", "result": -6.6, "unit": "%"}
    ]},
    {"compound": "CCC1=CC2CN(C1)Cc1c([nH]c3ccccc13)[C@@](C(=O)OC)(c1cc3c(cc1OC)N(C)[C@H]1[C@@](O)(C(=O)OC)[C@H](OC(C)=O)[C@]4(CC)C=CCN5CC[C@]31[C@@H]54)C2", "note": "(some centres not stated)", "values": [
      {"measurement": "Potency", "setting": "[1]", "result": "126 nM (active)"},
      {"measurement": "outcome", "setting": "[2]", "result": "inactive"},
      {"measurement": "Potency", "setting": "[3]", "result": "35.5 nM (active)"}
    ]},
    {"compound": "COc1cc2c(cc1OC)N1C(=O)C[C@]34C=CCN5CC[C@@H]2[C@@H](CC3)[C@]514", "values": [
      {"measurement": "outcome", "setting": "[1]", "result": "inactive"},
      {"measurement": "max response", "setting": "[4]", "result": -26.4, "unit": "%"},
      {"measurement": "max response", "setting": "[3]", "result": 7.8, "unit": "%"}
    ]},
    {"compound": "CC1(C)CC2C=C(C(=O)O)C3COC(=O)C(O)(CO)C23C1", "note": "(configuration not stated)", "values": [
      {"measurement": "max response", "setting": "[1]", "result": -19.1, "unit": "%"},
      {"measurement": "max response", "setting": "[4]", "result": 4.03, "unit": "%"},
      {"measurement": "outcome", "setting": "[3]", "result": "inactive"}
    ]},
    {"compound": "CNS(=O)(=O)CC1CCC(N(C)c2ncnc3[nH]ccc23)CC1", "note": "(configuration not stated)", "values": [
      {"measurement": "max response", "setting": "[1]", "result": 2.42, "unit": "%"},
      {"measurement": "max response", "setting": "[4]", "result": -8.69, "unit": "%"},
      {"measurement": "max response", "setting": "[3]", "result": -6.06, "unit": "%"}
    ]},
    {"compound": "COc1cc(C2c3cc4c(c(O)c3CC(CO)C2C(=O)O)OCO4)cc(OC)c1O", "note": "(configuration not stated)", "values": [
      {"measurement": "Potency", "setting": "[1]", "result": "3170 nM (active)"},
      {"measurement": "Potency", "setting": "[4]", "result": "2240 nM (active)"},
      {"measurement": "Potency", "setting": "[3]", "result": "2000 nM (active)"}
    ]},
    {"compound": "COc1cc(/C=C/C(=O)OC[C@H]2O[C@@](CO)(O[C@H]3O[C@H](CO)[C@@H](O)[C@H](O)[C@H]3O)[C@@H](OC(=O)/C=C/c3ccc(O)c(OC)c3)[C@@H]2O)ccc1O", "values": [
      {"measurement": "max response", "setting": "[1]", "result": -25.3, "unit": "%"},
      {"measurement": "max response", "setting": "[2]", "result": -7.21, "unit": "%"},
      {"measurement": "max response", "setting": "[3]", "result": -7.62, "unit": "%"}
    ]},
    {"compound": "CCn1cc(NC(=S)Nc2cc(Cl)ccc2OC)c(C(N)=O)n1", "values": [
      {"measurement": "max response", "setting": "[1]", "result": -6.99, "unit": "%"},
      {"measurement": "max response", "setting": "[2]", "result": -0.793, "unit": "%"},
      {"measurement": "outcome", "setting": "[3]", "result": "inactive"}
    ]},
    {"compound": "CS(=O)(=O)N1CCC(NC(=O)c2[nH]ncc2NC(=O)c2c(Cl)cccc2Cl)CC1", "values": [
      {"measurement": "Potency", "setting": "[1]", "result": "3260 nM (active)"},
      {"measurement": "Potency", "setting": "[2]", "result": "4610 nM (active)"},
      {"measurement": "Potency", "setting": "[3]", "result": "820 nM (active)"}
    ]},
    {"compound": "Cc1cc(Nc2ncc3cc(-c4c(Cl)cccc4Cl)c(=O)n(C)c3n2)ccc1F", "values": [
      {"measurement": "Potency", "setting": "[1]", "result": "1840 nM (active)"},
      {"measurement": "Potency", "setting": "[2]", "result": "5800 nM (active)"},
      {"measurement": "Potency", "setting": "[3]", "result": "2590 nM (active)"}
    ]},
    {"compound": "Cc1cc(C(=O)N2Cc3cnn(C)c3Nc3ccccc32)ccc1CNC(=O)N1CCC[C@H]1C(=S)N1CCCN(C)CC1", "values": [
      {"measurement": "max response", "setting": "[1]", "result": 2.05, "unit": "%"},
      {"measurement": "max response", "setting": "[2]", "result": -21.4, "unit": "%"},
      {"measurement": "max response", "setting": "[3]", "result": 2.82, "unit": "%"}
    ]},
    {"compound": "CC(=O)OC[C@@]12C(=O)C[C@@H](C)[C@]3(C[C@@H](c4ccoc4)O[C@H]3OC(C)=O)[C@H]1CCC[C@]21CO1", "values": [
      {"measurement": "max response", "setting": "[1]", "result": -15.6, "unit": "%"},
      {"measurement": "max response", "setting": "[4]", "result": -5.69, "unit": "%"},
      {"measurement": "max response", "setting": "[3]", "result": -1.02, "unit": "%"}
    ]},
    {"compound": "O=C(Cc1ccc(-c2ccccc2)cc1)NC1CCC1", "values": [
      {"measurement": "outcome", "setting": "[1]", "result": "inactive"},
      {"measurement": "max response", "setting": "[2]", "result": -21.1, "unit": "%"},
      {"measurement": "max response", "setting": "[3]", "result": 4.19, "unit": "%"}
    ]}
  ]
}
